Results filed as inconclusive are left out. Where a call stands in place of a potency, no number is given. Active and inactive are the calls of the source. Unless noted, calls follow the shape of the dose curve; as a rule, active = well fitted curve in the direction sought with a large enough effect; inconclusive = small, poorly fitted or top-dose-only effect, or another doubt; inactive = no such curve, though single readings can be large; an effect the other way counts as inactive or inconclusive.
Legend:
[1] = target: Cytochrome P450 2D6 (Homo sapiens) (UniProt P10635); experiment: Cytochrome P450 family 2 subfamily D member 6 (CYP2D6) small molecule antagonists: luciferase biochemical (cell-free) qHTS assay (AID 1645840; active = well fitted curve in the direction sought with a large enough effect in the repeat runs; an effect the other way counts as inactive or inconclusive; also: nearly all actives have a fitted effect of over 55% in size; also: potency is read from the fitted curve at half-maximal effect; as to activity change, negative = inhibition: series mostly up to about 57 µM)
In short: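 P450-Glo CYP2D6 system: proluciferin substrate converted by enzyme to luciferin, read by luminescence proportional to activity. Enzyme-substrate mix with compound 10 min at room temperature, then NADPH regeneration 1 h before detection reagent.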

[2] = target: Calcium and integrin-binding protein 1 (Homo sapiens) (UniProt Q99828); experiment: Primary qHTS for Identification of Calcium Integrin Binding Protein 1 (CIB1) Competitor (AID 1508620);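 also: GST tagged CIB1 binding a fluorescein labelled alphaIIb integrin peptide tracer; top concentration of the series differs between compounds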
In short: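 Fluorescence polarization competition: CIB1-GST (1 uM final) preincubated with compound 15 min at room temperature, then FITC-labeled alphaIIb peptide (100 nM final) added for another 15 min. Polarization read at Ex 480/Em 540.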

[3] = target: Cytochrome P450 2C9 (Homo sapiens) (UniProt P11712); experiment: Cytochrome P450 family 2 subfamily C member 9 (CYP2C9) small molecule antagonists: luciferase biochemical (cell-free) qHTS assay (AID 1645842; active = well fitted curve in the direction sought with a large enough effect in the repeat runs; an effect the other way counts as inactive or inconclusive; also: nearly all actives have a fitted effect of over 55% in size; also: potency is read from the fitted curve at half-maximal effect; as to activity change, negative = inhibition: series mostly up to about 57 µM)
In short: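 P450-Glo CYP2C9 system: proluciferin substrate with enzyme in mix containing 0.4% BSA, 10 min at room temperature, then NADPH regeneration solution added and incubated 1 h at 37C. Detection reagent stopped reaction; luminescence read after 20 min as RLU.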

[4] = Primary qHTS for inhibitors of nuclear receptor binding SET domain protein 2 (NSD2) in an isogenic RCH-ACV NSD2 p.E1099K mutant (9B) (AID 1645876); also: nearly all actives have a fitted effect of over 70% in size
[5] = Primary qHTS for inhibitors of nuclear receptor binding SET domain protein 2 (NSD2) in an RCH-ACV wild type WT cells (2C) (AID 1645877); also: nearly all actives have a fitted effect of over 70% in size

Cytochrome P450 2C9 (Homo sapiens), sequence (P11712 whole entry, looked up): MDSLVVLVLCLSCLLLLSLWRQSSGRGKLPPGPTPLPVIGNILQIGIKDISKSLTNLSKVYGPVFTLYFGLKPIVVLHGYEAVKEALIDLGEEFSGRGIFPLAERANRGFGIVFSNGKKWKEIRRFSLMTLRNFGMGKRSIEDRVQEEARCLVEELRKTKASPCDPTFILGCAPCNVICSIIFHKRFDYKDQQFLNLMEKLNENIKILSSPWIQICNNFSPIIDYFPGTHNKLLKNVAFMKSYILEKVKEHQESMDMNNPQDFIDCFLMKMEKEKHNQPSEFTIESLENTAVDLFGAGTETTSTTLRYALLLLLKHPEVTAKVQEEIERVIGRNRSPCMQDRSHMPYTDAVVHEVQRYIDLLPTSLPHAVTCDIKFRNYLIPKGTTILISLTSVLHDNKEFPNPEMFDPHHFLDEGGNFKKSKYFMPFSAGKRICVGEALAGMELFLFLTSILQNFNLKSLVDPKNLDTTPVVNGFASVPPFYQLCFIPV
Calcium and integrin-binding protein 1 (Homo sapiens), sequence (Q99828 whole entry, looked up): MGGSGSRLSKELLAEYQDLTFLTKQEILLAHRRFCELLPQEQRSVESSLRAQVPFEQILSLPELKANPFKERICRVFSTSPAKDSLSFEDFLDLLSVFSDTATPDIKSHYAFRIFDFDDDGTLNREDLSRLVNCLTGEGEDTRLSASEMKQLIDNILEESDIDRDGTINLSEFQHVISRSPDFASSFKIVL
Cytochrome P450 2D6 (Homo sapiens), sequence (P10635 whole entry, looked up): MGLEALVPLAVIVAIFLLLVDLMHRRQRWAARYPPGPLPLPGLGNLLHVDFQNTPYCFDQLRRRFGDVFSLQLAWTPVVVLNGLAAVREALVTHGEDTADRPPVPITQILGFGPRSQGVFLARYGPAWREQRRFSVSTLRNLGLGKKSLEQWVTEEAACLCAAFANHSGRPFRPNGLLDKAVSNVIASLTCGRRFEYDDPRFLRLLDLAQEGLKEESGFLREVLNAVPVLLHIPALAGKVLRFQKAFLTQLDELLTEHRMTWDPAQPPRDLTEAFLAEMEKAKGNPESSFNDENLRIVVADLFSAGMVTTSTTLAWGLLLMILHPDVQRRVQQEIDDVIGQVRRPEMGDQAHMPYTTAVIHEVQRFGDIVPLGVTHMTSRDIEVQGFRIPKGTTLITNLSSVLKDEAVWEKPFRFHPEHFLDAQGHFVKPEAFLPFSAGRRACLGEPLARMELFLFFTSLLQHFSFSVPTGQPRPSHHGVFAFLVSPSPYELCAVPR

Cc1c(Cc2ccc3ccccc3n2)c2cc(F)ccc2n1CC(=O)O
Potency [1]: inactive

NC[C@H]1CCC[C@@H](CNC(=O)[C@@H](Cc2c[nH]c3ccccc23)NC(=O)N2CCC3(C=Cc4ccccc43)CC2)C1
Potency [2]: inactive | Potency [1]: 10.5 µM (active) | Potency [3]: 1.86 µM (active)

CC1(C)CC=C(C#Cc2ccccc2)c2cc(/C=C/c3ccc(C(=O)O)cc3)ccc21
Potency [2]: inactive | Potency [1]: inactive | Potency [3]: 19 µM (active) | Potency [4]: inactive

c1ccc2c(Nc3nnc(-c4ccncc4)s3)cccc2c1
Potency [2]: inactive | Potency [1]: inactive | Potency [3]: 6.01 µM (active) | Potency [4]: inactive | Potency [5]: inactive

Cc1cccc(NC(=O)CN2CCC(c3ccccn3)CC2)c1
Potency [2]: inactive | Potency [1]: 13.5 µM (active) | Potency [3]: 3.38 µM (active) | Potency [4]: inactive | Potency [5]: inactive

COc1ccccc1CN[C@H]1CCCN[C@H]1c1ccccc1
Potency [2]: inactive | Potency [1]: 1.07 µM (active) | Potency [3]: inactive | Potency [4]: inactive

COc1ccccc1Oc1c(NS(=O)(=O)c2ccc(C)cn2)nc(-c2ccncc2)nc1OC
Potency [2]: inactive | Potency [1]: inactive | Potency [3]: 26.8 µM (active) | Potency [4]: inactive | Potency [5]: inactive

CN1CCc2cc(Cl)c(O)cc2[C@@H](c2cccc3c2OCC3)C1
Potency [2]: inactive | Potency [1]: 0.477 µM (active) | Potency [3]: inactive

COc1cnc(-c2ccc(Cn3c(CC(C)(C)C(=O)O)c(SC(C)(C)C)c4cc(OC[C@@H]5Cc6ccccc6N5C(C)=O)ccc43)cc2)nc1
Potency [2]: inactive | Potency [1]: inactive | Potency [3]: 12 µM (active)

O=C(NC/C=C/CN1CCN(c2cccc(Cl)c2Cl)CC1)c1ccc(-c2ccccn2)cc1
Potency [2]: inactive | Potency [1]: 1.2 µM (active) | Potency [3]: 10.7 µM (active)

CCCC(=O)Nc1cccc(NC(=O)c2ccccc2Br)c1
Potency [2]: inactive | Potency [1]: inactive | Potency [3]: inactive | Potency [4]: inactive | Potency [5]: inactive

COc1cccc(OC)c1-c1cc(C(=O)N[C@@H](CC(C)C)C(=O)O)nn1-c1ccnc2cc(Cl)ccc12
Potency [2]: inactive | Potency [1]: 23.9 µM (active) | Potency [3]: 16.9 µM (active)

Cc1cc(-c2nncc3c(C(C)(C)C)c(OCc4ncnn4C)nn23)no1
Potency [2]: inactive | Potency [1]: inactive | Potency [3]: 3.01 µM (active) | Potency [4]: inactive | Potency [5]: inactive

CC(C)NC(=O)c1ccc(C#Cc2ccncc2)cn1
Potency [2]: inactive | Potency [1]: inactive | Potency [3]: 0.601 µM (active)

CC1(C)Oc2ncnc(N)c2N=C1c1ccc(C2CCC(CC(=O)O)CC2)cc1 (stereo not given)
Potency [2]: inactive | Potency [1]: inactive | Potency [3]: inactive | Potency [4]: inactive | Potency [5]: inactive

CC1(C)CC(NC(=O)C(=O)Nc2ccc(Cl)cc2)CC(C)(C)N1
Potency [2]: inactive | Potency [1]: inactive | Potency [3]: inactive | Potency [4]: inactive | Potency [5]: inactive

CC(=O)N[C@H](Cc1c[nH]c2ccccc12)C(=O)OCc1cc(C(F)(F)F)cc(C(F)(F)F)c1
Potency [2]: inactive | Potency [1]: 19 µM (active) | Potency [3]: 1.9 µM (active) | Potency [4]: inactive | Potency [5]: inactive

C[C@@H](NC(=O)c1cc(C(=O)N[C@@H](Cc2ccccc2)[C@H](O)CNC2CC2)cc(N(C)S(C)(=O)=O)c1)c1ccccc1
Potency [2]: inactive | Potency [1]: 4.77 µM (active) | Potency [3]: 4.25 µM (active) | Potency [4]: inactive

CN[C@H](CNC(=O)N1CCC[C@@H]([C@@H](OCCNC(=O)OC)c2cccc(Cl)c2)C1)C[C@H]1CCCOC1
Potency [2]: inactive | Potency [1]: 19 µM (active) | Potency [3]: inactive | Potency [4]: inactive | Potency [5]: inactive

CCCSc1nc(NC2CC2c2ccc(F)c(F)c2)c2nnn(C3CC(OCCO)C(O)C3O)c2n1 (stereo not given)
Potency [2]: inactive | Potency [1]: 21.3 µM (active) | Potency [3]: 3.79 µM (active)

CCOc1nc2c(N)ncnc2n1CC
Potency [2]: inactive | Potency [1]: inactive | Potency [3]: inactive | Potency [4]: inactive | Potency [5]: inactive

COc1cccc(Cn2ncc3c4sc(S(C)=O)cc4n(C)c3c2=O)c1 (stereo not given)
Potency [2]: inactive | Potency [1]: 10.7 µM (active) | Potency [3]: 12 µM (active)

O=C(O)[C@H]1Cc2ccccc2CN1
activity change, negative = inhibition [2]: 5.95% [at 12.4 µM] (inactive) | activity change, negative = inhibition [1]: 4.56% [at 11.5 µM] (inactive) | activity change, negative = inhibition [3]: 2.02% [at 11.5 µM] (inactive) | outcome [4]: inactive [at 4.96 µM] | outcome [5]: inactive [at 4.96 µM]

O=C(Cn1c2ccccc2c2nc3n(c(=O)c21)CCS3)N1CCCC1
Potency [2]: inactive | Potency [1]: inactive | Potency [3]: inactive | Potency [4]: inactive | Potency [5]: inactive

CCC(CC)CC1(C(=O)Nc2ccccc2SC(=O)C(C)C)CCCCC1
Potency [2]: inactive | Potency [1]: inactive | Potency [3]: 1.9 µM (active) | Potency [4]: inactive | Potency [5]: inactive

Oc1ccccc1-c1cc(-c2ccccc2F)[nH]n1
Potency [2]: inactive | Potency [1]: inactive | Potency [3]: 13.5 µM (active)

CN1CCN(c2nc(-c3ccc(C(=O)NC4(C(=O)NCC#N)CCCCC4)cc3)cs2)CC1
Potency [2]: inactive | Potency [1]: inactive | Potency [3]: 12 µM (active) | Potency [4]: inactive | Potency [5]: inactive

From PubChem BioAssay (NCATS)
